Source: PubChem
Shown is part of a subset that was picked to be rich in hits.
LASV entry inh – inhibitors of Lassa virus binding or cell entry; Lassa virus pseudotype entry inhibition, cell reporter; 300,000 compounds, 1.2% hits; Potency, µM (titrated, usually from 37.9 µM), for inactives: at the top dose activity change, negative = inhibition, actives largely listed as inhibitors; AID 540256; calls by dose curve; tested in HEK293 cells; further: potency means the concentration at half of the fitted maximal effect; on the % scale 0 is the no-effect control and ±100 the full control effect; nearly all actives have a fitted effect of over 50% in size
Shiga toxin inh – blocks Shiga toxin action in Vero cells. Vero cells, Shiga toxin protein synthesis inhibition reporter. AID 2315. 290,000 compounds, 9.2% hits. inhibition, % at 38.7 µM; in the data active means inhibition mostly above about 28%, no sharp cut-off; inactive means mostly below about 43%; further: 0% is about no effect
CHX counter – counter-screen for Shiga toxin inhibitors: cycloheximide protein synthesis inhibition | max response, % | cell reporter, cycloheximide protein synthesis inhibition counterscreen | AID 2314 | 300,000 compounds, 12% hits; in the data active means max response mostly above about 13%, no sharp cut-off; inactive means mostly below about 14%; further: read at 38.3 µM for the half of the compounds with a filed dose; 0% is about no effect
AMA1 RON2 block – AMA1-RON2 (P. falciparum) interaction inhibition; 360,000 compounds, 0.2% hits; AlphaScreen AMA1-biotinylated RON2 peptide binding; AID 720542; Potency, µM (top dose mostly 58.2 µM), for the others: top-dose activity change, negative = inhibition, most hits filed as inhibitors; active means well fitted inhibition curve with a large enough effect; inconclusive means small, poorly fitted or top-dose-only effect; inactive means no such curve, though single readings can be large or run the other way;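 further: potency means the concentration at half of the fitted maximal effect; 0% = vehicle wells and -100% = peptide control; nearly all actives have a fitted effect of over 45% in size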
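AMA1 (3D7) with his tag at 25 nM final met compounds first, then biotinylated RON2 peptide at 25 nM; detection used donor plus acceptor beads, 10 µg/mL apiece, read by AlphaScreen after 30 min at room temperature.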
MARV entry inh – inhibitors of Marburg virus binding or cell entry. Potency, µM (top dose mostly 37.8 µM), inactives show at the highest dose activity change, negative = inhibition, hits mostly inhibitors. Marburg virus pseudotyped entry inhibition, cell reporter. 300,000 compounds, 1.8% hits; calls by dose curve; tested in HEK293 cells; further: potency means the concentration at half of the fitted maximal effect; on the % scale 0 is the no-effect control and ±100 the full control effect
The depositor's hits bear a star; ? = inconclusive; nt = no result given; [ ] = another dose, or the depositor's remark.

SMILES	LASV entry inh	Shiga toxin inh	CHX counter	AMA1 RON2 block	MARV entry inh
Cc1ccc(NC(=O)CN(C)C(=O)COc2ccc(Br)cc2)cc1	nt	nt	nt	2%	nt
Cc1nc2ccccn2c1-c1nnco1	0%	-9	-2	1%	0%[46.1 µM]
O=C(CSc1nccn1Cc1ccccc1)NCc1ccco1	-6%[46.1 µM]	nt	nt	nt	nt
O=C(Nc1ccc2ccccc2c1)NC1CCS(=O)(=O)C1 (stereo not drawn)	14%	88	14*	-2%	12%
CC1(C)SC2c3ccccc3C(=O)N2[C@@H]1C(=O)O (stereo partly drawn)	11%[46.1 µM]	-3	11	-4%	-1%[46.1 µM]
CC(C)c1ccc(N2C(=O)CC(Sc3ncn[nH]3)C2=O)cc1 (stereo not drawn)	2%	8	0	-15%	-23%
CC(=O)C1=C(O)C(=O)N(c2ccc(Br)cn2)C1c1ccccc1F (stereo not drawn)	20%	18	14	-6%	?
COCCCn1c(SCC(=O)Nc2ccc(NC(C)=O)cc2)nc2sc3c(c2c1=O)CCC3	-4%[46.1 µM]	16	-1	13%	4%[46.1 µM]
CSCC[C@H](NS(=O)(=O)c1ccc(C)cc1)C(=O)N1CCC(C(=O)N[C@H](C(=O)O)c2ccccc2)CC1	nt	-8	-1	10%	nt
O=c1c2cc(Br)ccc2nc(-c2ccc(Cl)cc2)n1O	-6%	-2	1	105%	4%[46.1 µM]
Cc1cccc(C(=O)NCC(=O)N2CCC2)c1	nt	nt	nt	2%	nt
O=C(CSc1nnc(NC(=O)c2ccccc2)s1)NC1CCCC1	-19%[46.1 µM]	43	17*	-2%	?
Cc1ccc2oc(=O)c3cnn(CC(=O)N4CCN(c5ccccc5F)CC4)c3c2c1	15%[46.1 µM]	nt	nt	nt	1%[46.1 µM]
O=C(COc1ccc(Cl)cc1Cl)c1ccc[nH]1	nt	57*	31*	0%	nt
O=C(CN1CCc2ccccc2C1)Nc1ccccc1N1CCCCCC1	-29%	-4	6	-23%	18µM*
Cc1cccc(NC(=O)CCS(=O)(=O)c2ccccc2)n1	12%[46.1 µM]	54*	24	12%	19%[46.1 µM]
COC(=O)c1ccc(N=NN2CCCCC2)cc1	9%	127*	38*	-11%	?
O=C(Cc1ccc(O)cc1)NC1CCCCCC1	-26%[46.1 µM]	69*	42*	1%	?
CC(C)CNC(=O)/C=C/c1cccs1	23%	24	19*	5%	20%
O=C(/C=C/c1cccs1)N1CCOCC1	12%	26	0	-15%	15%
O=C(CSCc1cccc(F)c1)N1CCN(c2ccccc2)CC1	19%	83*	41*	-4%	10%
COc1ccc(C(=O)c2cn(CC(=O)Nc3ccc4c(c3)OCCO4)c3ccc(OC)cc3c2=O)cc1	-9%[46.1 µM]	nt	nt	nt	-6%[46.1 µM]
Cc1ccc(-c2nn(-c3ccc(F)cc3)cc2C(=O)N2CCN(C3CCS(=O)(=O)C3)CC2)cc1 (stereo not drawn)	nt	nt	nt	1%	nt
COc1ccc(N/C=C\C(=O)c2ccc(C)cc2)cc1OC	-2%[46.1 µM]	85*	46*	-10%	?
Cc1cccc(C(=O)N2CCCC(CCC(=O)N3CCN(c4ccccn4)CC3)C2)c1C (stereo not drawn)	nt	2	-1	-5%	nt
SMILES	LASV entry inh	Shiga toxin inh	CHX counter	AMA1 RON2 block	MARV entry inh
COc1cccc(NC(=O)CSc2cccc[n+]2[O-])c1	nt	nt	nt	5%	nt
Cc1ccc(C)c2[nH]c(=O)c(C(c3nnnn3Cc3ccco3)N3CCc4ccccc4C3)cc12 (stereo not drawn)	?	78*	27*	7%	?
Cc1cnc(CNC(=O)CC2C(=O)NCCN2Cc2cccc(F)c2F)cn1 (stereo not drawn)	1%[46.1 µM]	-8	3	80%	?
CC(=O)N(/N=C1\Sc2ccccc2C1=O)c1ccccc1C	?	91*	68*	?	?
CCc1cccc(CC)c1NC(=O)Cn1c(-c2ccccc2Cl)nc2ccccc21	?	37*	22*	-8%	25%
O=c1c2cccnc2n(Cc2ccccc2F)c(=O)n1Cc1ccc(F)cc1	nt	nt	nt	nt	-7%[46.1 µM]
COc1ccccc1N1CCN(/N=C\c2cccnc2)CC1	27%[46.1 µM]	-1	-3	-10%	?
CCC1(COC(=O)Nc2cccc(Cl)c2)COC1	14%	51	22*	3%	-1%
COc1cccc(-c2nnn(CC(=O)O)n2)c1	?	-6	2	-6%	4%
CSc1ncnc2[nH]ccc12	?	nt	nt	-3%	9%[46.1 µM]
COc1ccc(-c2nnc(NC(=O)c3ccco3)s2)cc1	-14%	53	27*	-13%	?
Cc1ccc2c(c1)N(C(=O)N1CCC(C(=O)NCc3ccccc3C)CC1)CC(C)O2 (stereo not drawn)	-7%[46.1 µM]	nt	nt	nt	nt
C=CCCN(C(C)C(=O)OC)S(=O)(=O)c1ccccc1Br (stereo not drawn)	nt	-8	-1	nt	nt
Cc1ccnc(Nc2nc(-c3sc(C)nc3C)cs2)c1	15%[46.1 µM]	nt	nt	-11%	5.6µM*
CC(Oc1ccccc1)C(=O)OCc1cc(=O)n2nc(C(C)C)sc2n1 (stereo not drawn)	7%[46.1 µM]	nt	nt	nt	nt
CC(/C=C/c1ccccc1)=N\Nc1ccccc1[N+](=O)[O-]	-4%[46.1 µM]	89*	32*	?	?
CCN(CC)S(=O)(=O)c1ccc(OC)c(NC(=S)Nc2cccc(C)c2C)c1	-5%	-14	24*	9%	3%
COc1ccc(/C=N/n2c(SC)nnc(C(C)(C)C)c2=O)cc1OC	-16%	-8	-4	-8%	31%
Cc1ccc(NC(=O)N2CCC(CN3CCCC3)CC2)c(C)c1	13%[46.1 µM]	nt	nt	nt	nt
CC(=O)NCCN=Cc1sc2ccccc2c1O	-5%	68*	40*	3%	21%
CCCC[C@]12Cc3c(ccc4ccccc34)[C@H](O1)C1=C(O2)C(=O)c2ccccc2C1=O	nt	nt	nt	nt	22%[14.2 µM]
COc1ccc2c(c1OC)C(=O)N1N=C(c3ccccc3)CC21 (stereo not drawn)	5%	31	18*	-7%	5%
Cc1ccc(N=N/C(=C\O)C(=O)c2ccc(Cl)cc2)cc1	?	106*	36*	-13%	?
CCc1cc(C(=O)NNC(=S)NCc2ccccc2)cs1	0%	26	4	81%	16%
CCOC(=O)Nc1nnc(-c2cccc(OC)c2)s1	-7%	23	15*	2%	17%
SMILES	LASV entry inh	Shiga toxin inh	CHX counter	AMA1 RON2 block	MARV entry inh
CCOC(=O)N1CCC(NC(=O)C2CCN(S(=O)(=O)c3c(C)noc3C)CC2)CC1	-1%	-21	9	-20%	12%[46.1 µM]
Cc1cc(C)c2c(N)c(C(=O)N/N=C/c3ccccc3)sc2n1	nt	121*	59*	14%	nt
Cn1cc(CN2CCC(C(=O)Nc3cccc(-c4cccc(F)c4)c3)CC2)cn1	nt	-13	-4	-16%	nt
Cc1nc(NC(=O)c2ccccc2)sc1C1(C)CC(c2ccccc2F)=NO1 (stereo not drawn)	nt	60*	43*	11%	nt
c1cc2c(cc1NC1CCCCCC1)OCO2	14%	11	16*	?	-2%
O=C(c1ccc2c(c1)OCO2)N(Cc1cccs1)C1(C(=O)NC2CCCCC2)CCCCC1	?	-2	1	-17%	8.9µM*
